From PubChem BioAssay
An excerpt weighted towards active compounds, which were near 2.4% of everything screened.
WRN helicase inh: qHTS for Inhibitors of WRN Helicase; Potency, µM (highest dose often 114 µM), for the others: at the highest dose activity change, negative = inhibition, usual class: inhibitors; WRN helicase unwinding, fluorescent forked duplex, kinetic; Bifunctional 3'-5' exonuclease/ATP-dependent helicase WRN (Homo sapiens), Q14191; hit rate 0.46% among 360,000; further: on the % scale 0 is the no-effect control and ±100 the full control effect; nearly all actives have a fitted effect of over 55% in size
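Screening of the MLSMR collection measured strand separation of a quenched forked DNA duplex (100 nM) by 20 nM WRN with 2 mM ATP, all final. Compounds were preincubated with enzyme 15 min at room temperature.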
Pol beta inh: qHTS Assay for Inhibitors of DNA Polymerase Beta | Pol beta primer extension/strand displacement, fluorescence kinetic | hit rate 1.3% among 340,000 | AID 485314, 2010 | Potency, µM (highest dose often 114 µM), inactives show at the top dose activity change, negative = inhibition, usual class: inhibitors; further: on the % scale 0 is the no-effect control and ±100 the full control effect
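Pol beta (10 nM) and compounds were preincubated 15 min at room temperature, then 50 nM substrate (final) started primer extension/strand displacement. Reads were taken at 0 and 10 min; concentration-response data were fitted to a four-parameter Hill equation.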
Pol eta inh: qHTS for Inhibitors of Polymerase Eta; recombinant Pol eta, fluorescent DNA replication assay; AID 588591, 2011; DNA polymerase eta (Homo sapiens), Q9Y253; hit rate 1.2% among 390,000; Potency, µM (highest dose often 114 µM), for the others: at the top dose activity change, negative = inhibition, most hits filed as inhibitors; further: on the % scale 0 is the no-effect control and ±100 the full control effect
Target sequence (Q9Y253 whole entry, looked up): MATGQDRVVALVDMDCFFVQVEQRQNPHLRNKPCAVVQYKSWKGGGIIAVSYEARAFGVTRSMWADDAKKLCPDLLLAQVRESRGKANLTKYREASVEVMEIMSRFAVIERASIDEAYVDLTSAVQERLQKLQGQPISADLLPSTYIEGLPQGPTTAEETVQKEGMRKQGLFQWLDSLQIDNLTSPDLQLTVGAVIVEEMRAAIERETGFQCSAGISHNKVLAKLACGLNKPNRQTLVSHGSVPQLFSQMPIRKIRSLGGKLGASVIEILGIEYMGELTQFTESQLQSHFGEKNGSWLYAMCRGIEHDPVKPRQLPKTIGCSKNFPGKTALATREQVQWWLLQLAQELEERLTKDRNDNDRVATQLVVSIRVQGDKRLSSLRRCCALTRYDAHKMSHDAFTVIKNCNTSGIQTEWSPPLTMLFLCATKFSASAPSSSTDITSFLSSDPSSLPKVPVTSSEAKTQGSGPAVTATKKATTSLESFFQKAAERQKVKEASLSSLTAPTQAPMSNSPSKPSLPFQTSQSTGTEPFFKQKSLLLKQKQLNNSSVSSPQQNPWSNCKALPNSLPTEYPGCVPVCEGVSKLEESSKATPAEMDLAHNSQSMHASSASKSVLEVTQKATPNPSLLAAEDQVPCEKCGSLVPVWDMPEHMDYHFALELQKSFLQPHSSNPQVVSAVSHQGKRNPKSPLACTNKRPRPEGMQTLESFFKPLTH
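Pol eta (10 nM) was preincubated with compounds for 15 min at room temperature, after which fluorescent replication substrate (50 nM final) was added to start the reaction. Fluorescence was read kinetically at 0 and 10 min.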
FEN1 inhibitor: qHTS Assay for the Inhibitors of Human Flap endonuclease 1 (FEN1) | hit rate 0.35% among 390,000 | P39748 | AID 588795, 2011 | Recombinant FEN1 flap cleavage, fluorescence, 15 min | Potency, µM (series often up to 114 µM), inactives show at the highest dose activity change, negative = inhibition, hits mostly inhibitors; further: on the % scale 0 is the no-effect control and ±100 the full control effect; nearly all actives have a fitted effect of over 65% in size
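Quantitative HTS format: each compound was titrated, incubated with 10 nM nuclease for 15 min at room temperature, then challenged with flap substrate at 50 nM final. Signal change over 15 min gave concentration–effect curves.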
Pol iota inh: qHTS for Inhibitors of Polymerase Iota; DNA polymerase iota (Homo sapiens), Q9UNA4; Pol iota fluorescent replication assay, 10 min; Potency, µM (titrated, usually from 115 µM), inactives show top-dose activity, negative = inhibition, usual class: inhibitors; hit rate 1% among 390,000; AID 588590, 2011
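Fluorescent replication assay read twice, at 0 min and 10 min after adding 50 nM (final) substrate. Enzyme (10 nM) and compounds were first incubated 15 min at room temperature; enzyme-free buffer wells were negative controls.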
Pol kappa inh: qHTS for Inhibitors of Polymerase Kappa; DNA polymerase kappa (Homo sapiens), Q9UBT6; purified Pol kappa, fluorescent DNA synthesis assay, 10 min; Potency, µM (series often up to 107 µM), inactives show at the top dose activity, negative = inhibition, usual class: inhibitors; hit rate 0.53% among 400,000; AID 588579, 2011; further: on the % scale 0 is the no-effect control and ±100 the full control effect
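Pol kappa 10 nM + cpd, 15 min RT; start w/ substrate 50 nM final; fluorescence kinetic read, 0 and 10 min. Neg ctrl: buffer, no enzyme.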
The depositor's hits bear a star; u = inconclusive; x = no result shown; ! = a repeat was not active; [ ] = another dose, or the depositor's remark. The call rests on the fitted dose curve; in most records, active means well fitted curve in the direction sought with a large enough effect; inconclusive means small, poorly fitted or top-dose-only effect, or another doubt; inactive means no such curve, though single readings can be large; an effect the other way counts as inactive or inconclusive. Potency means the concentration at half of the fitted maximal effect.

SMILES	WRN helicase inh	Pol beta inh	Pol eta inh	FEN1 inhibitor	Pol iota inh	Pol kappa inh
C[N+](C)(C)c1ccc(/C=C2\C=Cc3ccccc32)cc1	x	x	x	35µM*	10%	-2%
CC(=O)NC1=NC(=O)/C(=C/c2cn(C(C)=O)nc2-c2ccccc2)S1	-14%[11.6 µM]	-13%	u	u	22µM*	-21%
CCOC(=O)C1CCN(Cc2cc(C(C)(C)C)c(O)c(C(C)(C)C)c2)CC1	1%[57.1 µM]	5%	-23%	-2%	7%	6%
C[n+]1ccc(/C=C/c2ccc(F)cc2)c2ccccc21	x	x	x	-7%	-29%	-28%
Nc1cc(C(F)(F)F)ccc1S(=O)(=O)Nc1cccc2c1NCCC2	x	x	x	3%	17%	17%
COc1ccc(OC)c(NS(=O)(=O)c2cc3c(cc2Cl)N(C(C)=O)CCO3)c1	x	9%	-9%	-17%	-6%	-3%
O=C(O)c1ccccc1NS(=O)(=O)c1ccc(NN=Cc2cccc(Cl)c2)c([N+](=O)[O-])c1	u	x	20µM*	u	u	-28%
COc1ccc(-n2c(O)c(C=Nc3ccccc3)c3ccccc3c2=O)cc1	-16%	-23%	-12%	1%	20%	-2%
c1coc(CNc2ncnc3c2[nH]c2ccccc23)c1	x	x	x	u	u	-14%
COc1cc(/C=C/C(=O)OCC(=O)Nc2ccc(Cl)cn2)ccc1O	4%[11.6 µM]	x	56µM*	11%	35µM*	u
CCOc1ccccc1/C=N/NC(=O)c1cccc(S(=O)(=O)N(CC)CC)c1	-10%	-24%	-6%	2%	31%	0%
Cc1ccc(NC(=O)CN2C(=O)N/C(=C/c3ccc(N4CCOCC4)cc3)C2=O)cc1	-29%[57.1 µM]	-7%	-15%	-7%	39%	-3%
Cc1ccc(CNC(=O)c2ccc3c(=O)[nH]c4c(C(=O)NCC5CCCO5)sc(=S)n4c3c2)cc1 (configuration not stated)	-13%	-2%	-24%	u	24%	-15%
COc1ccc(C2=NOC3(CC(=O)N(c4ccc5ccccc5c4)C3=O)C2)c(OC)c1 (configuration not stated)	-11%	50µM*	-23%	-3%	u	-44%
CCCc1nc2oc3cc(OC)ccc3c(=O)c2c(=O)n1Cc1ccco1	-29%	45µM*	u	-15%	u	-43%
C#CCN1C(=O)S/C(=C/C=C/c2ccc(N(C)C)cc2)C1=O	35µM*	2%	-19%	u	79µM*	-19%
COc1ccc2nc(-c3ccccc3)[nH]c2c1	-15%	2%	-8%	-20%	16%	-20%
C/C=C(\C)C(=O)OC1CC(C)(C)C[C@H]2C3=CC[C@@H]4[C@@]5(C)CCC(O[C@@H]6O[C@@H](C(=O)O)[C@@H](O)C(O[C@@H]7OC[C@H](O)[C@@H](O)[C@@H]7O[C@@H]7OC(CO)C(O)[C@@H](O)[C@@H]7O)C6O[C@@H]6OC(CO)C(O)C(O)C6O)[C@@](C)(CO)[C@@H]5CC[C@]4(C)[C@]3(C)CC(O)[C@@]12CO (some centres not stated)	-12%	x	u	-13%	13µM*	-22%
Cc1cc(C(=O)CSc2nnc(-c3ccccc3)n2C)c(C)n1C	1%	-26%	-3%	-9%	-6%	-20%
CCOc1ccc(CCNC(=O)c2cc3c(s2)-c2ccccc2OC3)cc1OCC	x	32µM*	-9%	-13%	u	-3%
COc1ccc(CNC(=O)CCc2nc3cccnc3n2Cc2ccccc2)cc1	x	1%	-13%	8%	22%	-15%
Cc1ccc2ccc3cc(C(=O)Nc4ccc(C)c(F)c4)nc3c2[nH]1	x	u	-11%	-16%	89µM*	-15%
COC(=O)c1ccc(CSc2nc3c([nH]c4ccccc43)c(=O)n2-c2cccc(OC)c2)o1	x	-2%	-21%	9%	0%	-6%[60.1 µM]
C=C1C[C@@]23CC[C@H]4[C@@](C)(CCC[C@@]4(C)C(=O)OC4OC(CO)C(O)C(O)C4O)[C@@H]2CC[C@]1(OC1OC(CO)C(O)C(O)C1OC1OC(CO)C(O)C(O)C1O)C3 (some centres not stated)	x	x	x	x	x	1%[60.1 µM]
O=C(COC(=O)Cc1ccc(F)cc1)NCc1ccco1	4%[11.6 µM]	22µM*	u	-1%	u	u
SMILES	WRN helicase inh	Pol beta inh	Pol eta inh	FEN1 inhibitor	Pol iota inh	Pol kappa inh
CC(=Cc1ccccc1)C=C1SC(=S)N(CCCC(=O)Nc2ccc(C(=O)O)cc2)C1=O	-13%[57.1 µM]	x	x	x	x	x
O=c1cc(-c2ccccc2)oc2cc(O)c(O)cc12	x	x	x	x	x	3.2µM*
Cc1nnc(SCC(=O)Nc2sccc2C#N)s1	u	32µM*	25µM*	u	40µM*	50µM*
Cc1ccc(N=Nc2c(=O)[nH]n3c(=O)cc(C)[nH]c23)cc1	-15%	0.89µM*	-1%	-20%	u	-24%
O=C(c1ccc(Cl)c(S(=O)(=O)Nc2ccccc2C(=O)N2CCc3ccccc3C2)c1)N1CCc2ccccc2C1	-9%[11.6 µM]	13%	40µM*	-6%	32%	-33%
CCOc1ccc(-c2cccc(NS(=O)(=O)c3ccc(Cl)s3)c2)nn1	x	-10%	-11%	-6%	35%	-5%[60.1 µM]
O=C(CCC1N=C2c3ccccc3N=C(SCc3cccc(Cl)c3)N2C1=O)NCCc1ccccc1 (configuration not stated)	x	19%	-21%	-18%	-7%	-7%
CCNc1cc(N2CCN(C3CCCCC3)CC2)c2noc3c2c1C(=O)c1ccccc1-3	x	17%	5%	6%	42%	-9%
CN1C(=O)c2ccccc2Sc2ccc(NC(=O)COc3ccccc3)cc21	x	4%	-16%	2%	37%	-2%[60.1 µM]
O=C(OCCF)N1CCN(/[N+]([O-])=N/Oc2ccc([N+](=O)[O-])cc2[N+](=O)[O-])CC1	x	x	x	u	-13%	-6%
O=C(CCN1CCCCC1)c1ccc2c(c1)OCCO2	-11%	38%	-5%	-4%	u	3%
CCCS(=O)(=O)N1CCN(Cc2ccccc2OCC)CC1	7%	89µM*	-3%	-7%	7%	-9%
COc1cc(OC)c2c(-c3ccccc3)cc(=O)oc2c1C(CC(=O)N1CCN(c2ccccc2)CC1)c1ccc2c(c1)OCO2 (configuration not stated)	x	50µM*	x	x	x	x
O=C(Nc1c(C(=O)Nc2cccc(C(F)(F)F)c2)oc2ccccc12)c1cc(=O)c2ccccc2o1	x	-1%	-19%	-2%	24%	1%
COc1ccc(OCC(=O)NCC(c2ccc(OC)cc2)N2CCCCC2)cc1 (configuration not stated)	-1%	89µM*!	-3%	-2%	17%	-2%
COc1ccc(-c2coc3c(C)c4oc(=O)c(CCC(=O)O)c(C)c4cc23)cc1	u	u	50µM*	-32%	u	-41%
O=C(/C=C/c1ccco1)OCc1nnc(-c2ccc(Cl)cc2)o1	-18%	35µM*	-12%	-6%	u	-22%
